Data published in the supplement of paper PMC10849652.
The full data set covers some 7,900 targets. This sample favours those with a hit. About 0.6% of all pairs of compound and target were hits.

Key:
Assay in all cases: log2 fold change, soluble protein after heating vs DMSO (PISA); higher = thermal stabilisation; K562 cells, 10 uM, 30 min; active = over 0.2 and 3.5 SD of the protein, either way, in both replicates (recomputed)
[1] = compound: C1=CC=C(C=C1)[C@H](COC2=CC3=C(C=C2)NC(=O)N3)NC(=O)C4=CC=CN(C4=O)CC5=CC(=C(C=C5)F)F
Summary of the method: (§1)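 Values are thermal stability changes relative to control samples and are taken from duplicates. They are stated as log2 fold changes. Before quantification by TMTpro 16plex LC-MS/MS with equalised channel sums, K562 cells at 2×10^6 cells/mL were treated with 10 μM compound for 30 min, heated in aliquots for 3 min across 48°C-58°C, pooled, extracted in PBS with 0.5% NP-40 at 4°C, and centrifuged at 21,000xg for 90 min to give the soluble supernatant.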

[2] = compound: CC1=C(SC2=C1C(=N[C@H](C3=NN=C(N32)C)CC(=O)N)C4=CC=C(C=C4)Cl)C
Summary of the method: as §1

[3] = compound: CC1=C2C(=CC=C1)N=C(N(C2=O)C3=CC=CC=C3C)CN4C=NC5=C(N=CN=C54)N
Summary of the method: as §1

[4] = compound: Cc1sc2c(c1C)C(c1ccc(Cl)cc1)=N[C@@H](CC(=O)OC(C)(C)C)c1nnc(C)n1-2
Summary of the method: as §1

[5] = compound: c1ccc([C@@H]2C[C@H]2NC2CCNCC2)cc1
Summary of the method: as §1

Measured: log2 fold change

TMEM173 (UniProt Q86WV6)
inactive: [1] -0.035 | [2] 0.045 | [3] 0.086 | [4] -0.099 | [5] -0.005

WDR62 isoform 4 (UniProt O43379)
inactive: [1] 0.007 | [2] 0.027 | [3] 0.031 | [4] 0.004 | [5] 0.009

TMEM9B (UniProt Q9NQ34)
Chain of UniProt Q9NQ34 (Q9NQ34 whole entry, looked up): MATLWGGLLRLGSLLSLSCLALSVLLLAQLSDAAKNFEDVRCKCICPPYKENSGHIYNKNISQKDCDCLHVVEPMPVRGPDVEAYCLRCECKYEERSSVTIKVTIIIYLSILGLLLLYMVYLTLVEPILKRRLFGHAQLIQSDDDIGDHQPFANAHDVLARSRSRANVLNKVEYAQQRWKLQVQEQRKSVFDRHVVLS
inactive: [1] 0.043 | [2] 0.074 | [3] 0.093 | [4] -0.041 | [5] -0.011

TMEM223 (UniProt A0PJW6)
inactive: [1] 0.069 | [2] -0.045 | [3] 0.118 | [4] 0.03 | [5] -0.024

VDAC1 (UniProt P21796)
Chain of UniProt P21796 (P21796 whole entry, looked up): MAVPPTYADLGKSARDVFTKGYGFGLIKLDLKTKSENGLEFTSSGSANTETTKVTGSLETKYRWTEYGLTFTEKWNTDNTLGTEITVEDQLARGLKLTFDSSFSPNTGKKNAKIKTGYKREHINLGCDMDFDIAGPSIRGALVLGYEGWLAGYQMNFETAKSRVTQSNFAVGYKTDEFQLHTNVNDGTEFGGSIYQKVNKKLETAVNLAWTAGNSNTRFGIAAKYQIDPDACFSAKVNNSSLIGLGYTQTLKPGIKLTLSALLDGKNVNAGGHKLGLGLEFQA
inactive: [1] 0.047 | [2] 0.008 | [3] -0.024 | [4] -0.007 | [5] 0.026

TMEM161B (UniProt Q8NDZ6)
inactive: [1] -0.076 | [2] 0.13 | [3] 0.018 | [4] 0.092 | [5] 0.08

USP15 (UniProt Q9Y4E8)
inactive: [1] -0.038 | [2] 0.035 | [3] 0.059 | [4] 0.008 | [5] -0.016

TNPO3 (UniProt Q9Y5L0)
inactive: [1] -0.035 | [2] 0.063 | [3] 0.014 | [4] -0.022 | [5] -0.007

TOMM20 (UniProt Q15388)
Chain of UniProt Q15388 (Q15388 whole entry, looked up): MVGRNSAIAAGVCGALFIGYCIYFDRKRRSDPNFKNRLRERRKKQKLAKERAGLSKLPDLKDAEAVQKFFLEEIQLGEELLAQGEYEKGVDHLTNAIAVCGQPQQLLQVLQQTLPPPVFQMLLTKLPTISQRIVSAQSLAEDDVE
inactive: [1] 0.021 | [2] 0.025 | [3] 0.028 | [4] 0.006 | [5] 0.008

TRMT10C (UniProt Q7L0Y3)
Chain of UniProt Q7L0Y3 (Q7L0Y3 whole entry, looked up): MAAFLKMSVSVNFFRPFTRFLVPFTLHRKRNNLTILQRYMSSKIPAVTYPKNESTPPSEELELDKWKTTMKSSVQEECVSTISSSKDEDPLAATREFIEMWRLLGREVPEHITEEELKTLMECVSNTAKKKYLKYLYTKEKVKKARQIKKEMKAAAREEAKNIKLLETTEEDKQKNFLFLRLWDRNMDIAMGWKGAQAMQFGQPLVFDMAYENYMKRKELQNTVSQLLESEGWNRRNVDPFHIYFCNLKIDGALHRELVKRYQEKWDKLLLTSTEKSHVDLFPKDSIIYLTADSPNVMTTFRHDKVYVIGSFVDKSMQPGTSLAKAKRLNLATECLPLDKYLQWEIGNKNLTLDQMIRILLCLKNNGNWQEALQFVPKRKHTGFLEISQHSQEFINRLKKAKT
inactive: [1] -0.018 | [2] 0.029 | [3] 0.085 | [4] 0.005 | [5] -0.08

TMEM70 (UniProt Q9BUB7)
Chain of UniProt Q9BUB7 (Q9BUB7 whole entry, looked up): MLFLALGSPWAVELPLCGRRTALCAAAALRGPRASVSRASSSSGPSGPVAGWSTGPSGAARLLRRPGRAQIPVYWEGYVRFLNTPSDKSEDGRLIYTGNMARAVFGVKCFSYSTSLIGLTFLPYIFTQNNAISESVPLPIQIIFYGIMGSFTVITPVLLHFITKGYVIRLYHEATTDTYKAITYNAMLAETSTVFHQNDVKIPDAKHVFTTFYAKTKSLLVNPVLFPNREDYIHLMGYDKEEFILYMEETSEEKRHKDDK
inactive: [1] -0.002 | [2] 0.065 | [3] 0.057 | [4] -0.05 | [5] -0.002

VPS51 (UniProt Q9UID3)
inactive: [1] -0.047 | [2] 0.026 | [3] 0.047 | [4] -0.048 | [5] -0.044

VAMP7 (UniProt P51809)
Chain of UniProt P51809 (P51809 whole entry, looked up): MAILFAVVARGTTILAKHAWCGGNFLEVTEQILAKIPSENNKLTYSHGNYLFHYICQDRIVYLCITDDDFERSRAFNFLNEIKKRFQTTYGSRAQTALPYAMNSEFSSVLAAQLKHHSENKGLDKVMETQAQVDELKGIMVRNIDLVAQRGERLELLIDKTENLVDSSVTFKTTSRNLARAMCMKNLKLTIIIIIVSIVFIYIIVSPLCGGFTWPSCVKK
inactive: [1] 0.007 | [2] 0.044 | [3] 0.077 | [4] -0.047 | [5] 0.015

TMTC3 (UniProt Q6ZXV5)
inactive: [1] -0.012 | [2] 0.019 | [3] 0.011 | [4] -0.034 | [5] 0.005

VPS39 (UniProt Q96JC1)
inactive: [1] -0.087 | [2] 0.018 | [3] 0.071 | [4] -0.009 | [5] -0.052

TMEM9 (UniProt Q9P0T7)
Chain of UniProt Q9P0T7 (Q9P0T7 whole entry, looked up): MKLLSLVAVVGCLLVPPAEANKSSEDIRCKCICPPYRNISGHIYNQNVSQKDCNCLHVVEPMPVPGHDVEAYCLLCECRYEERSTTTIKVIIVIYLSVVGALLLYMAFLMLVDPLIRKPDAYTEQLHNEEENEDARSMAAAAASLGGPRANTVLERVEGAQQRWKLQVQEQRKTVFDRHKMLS
inactive: [1] 0.008 | [2] 0.02 | [3] -0.002 | [4] -0.027 | [5] -0.079

WDR41 (UniProt Q9HAD4)
inactive: [1] -0.045 | [2] -0.08 | [3] -0.033 | [4] -0.03 | [5] 0.055

TRIM44 (UniProt Q96DX7)
Chain of UniProt Q96DX7 (Q96DX7 whole entry, looked up): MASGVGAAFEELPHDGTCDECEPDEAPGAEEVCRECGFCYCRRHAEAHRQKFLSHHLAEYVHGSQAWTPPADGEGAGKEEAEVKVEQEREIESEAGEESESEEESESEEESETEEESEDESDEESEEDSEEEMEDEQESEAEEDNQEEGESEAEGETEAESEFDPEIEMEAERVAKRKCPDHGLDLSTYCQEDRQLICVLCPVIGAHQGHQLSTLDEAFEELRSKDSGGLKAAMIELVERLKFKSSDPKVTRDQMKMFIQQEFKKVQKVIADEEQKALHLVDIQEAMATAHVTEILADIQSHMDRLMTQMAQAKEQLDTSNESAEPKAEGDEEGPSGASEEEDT
inactive: [1] -0.027 | [2] 0.008 | [3] -0.002 | [4] -0.006 | [5] 0.012

TMEM63B (UniProt Q5T3F8)
inactive: [1] 0.059 | [2] -0.005 | [3] -0.099 | [4] -0.036 | [5] -0.04

VWA3B isoform 6 (UniProt Q502W6)
inactive: [1] -0.161 | [2] 0.069 | [3] 0.162 | [4] 0.129 | [5] 0.064

WDR37 isoform 2 (UniProt Q9Y2I8)
Chain of UniProt Q9Y2I8 (Q9Y2I8 whole entry, looked up): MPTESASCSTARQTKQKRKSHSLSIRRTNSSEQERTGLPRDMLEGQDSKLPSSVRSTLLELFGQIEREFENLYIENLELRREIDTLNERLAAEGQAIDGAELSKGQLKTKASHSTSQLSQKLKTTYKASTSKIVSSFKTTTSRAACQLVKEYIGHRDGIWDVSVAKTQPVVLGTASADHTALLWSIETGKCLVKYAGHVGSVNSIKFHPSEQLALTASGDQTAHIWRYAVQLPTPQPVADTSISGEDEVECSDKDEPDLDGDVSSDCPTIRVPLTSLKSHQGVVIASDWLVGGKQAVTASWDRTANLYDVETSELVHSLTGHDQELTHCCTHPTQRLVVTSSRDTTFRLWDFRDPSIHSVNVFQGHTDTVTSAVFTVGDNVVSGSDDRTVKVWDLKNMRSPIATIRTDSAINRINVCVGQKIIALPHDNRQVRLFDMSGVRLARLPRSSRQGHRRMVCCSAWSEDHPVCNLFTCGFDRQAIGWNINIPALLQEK
inactive: [1] 0.039 | [2] -0.06 | [3] 0.062 | [4] 0.079 | [5] 0.054

WDR43 (UniProt Q15061)
inactive: [1] 0.026 | [2] 0.027 | [3] 0.009 | [4] -0.009 | [5] 0.001

TPP1 (UniProt O14773)
inactive: [1] 0.019 | [2] 0.048 | [3] -0.02 | [4] 0.036 | [5] -0.067

WDR11 (UniProt Q9BZH6)
inactive: [1] -0.076 | [2] 0.067 | [3] 0.111 | [4] 0.05 | [5] 0.023

WDR7 (UniProt Q9Y4E6)
inactive: [1] -0.037 | [2] 0.013 | [3] -0.068 | [4] -0.131 | [5] -0.093

UBE4A isoform 2 (UniProt Q14139)
inactive: [1] -0.051 | [2] -0.067 | [3] 0.013 | [4] 0.013 | [5] 0.081

WDR18 (UniProt Q9BV38)
inactive: [1] 0 | [2] 0.011 | [3] -0.019 | [4] -0.037 | [5] 0.019

TTC4 (UniProt O95801)
inactive: [1] -0.089 | [2] -0.008 | [3] 0.099 | [4] 0.022 | [5] -0.029

UBAP2L isoform 5 (UniProt Q14157)
Chain of UniProt Q14157 (Q14157 whole entry, looked up): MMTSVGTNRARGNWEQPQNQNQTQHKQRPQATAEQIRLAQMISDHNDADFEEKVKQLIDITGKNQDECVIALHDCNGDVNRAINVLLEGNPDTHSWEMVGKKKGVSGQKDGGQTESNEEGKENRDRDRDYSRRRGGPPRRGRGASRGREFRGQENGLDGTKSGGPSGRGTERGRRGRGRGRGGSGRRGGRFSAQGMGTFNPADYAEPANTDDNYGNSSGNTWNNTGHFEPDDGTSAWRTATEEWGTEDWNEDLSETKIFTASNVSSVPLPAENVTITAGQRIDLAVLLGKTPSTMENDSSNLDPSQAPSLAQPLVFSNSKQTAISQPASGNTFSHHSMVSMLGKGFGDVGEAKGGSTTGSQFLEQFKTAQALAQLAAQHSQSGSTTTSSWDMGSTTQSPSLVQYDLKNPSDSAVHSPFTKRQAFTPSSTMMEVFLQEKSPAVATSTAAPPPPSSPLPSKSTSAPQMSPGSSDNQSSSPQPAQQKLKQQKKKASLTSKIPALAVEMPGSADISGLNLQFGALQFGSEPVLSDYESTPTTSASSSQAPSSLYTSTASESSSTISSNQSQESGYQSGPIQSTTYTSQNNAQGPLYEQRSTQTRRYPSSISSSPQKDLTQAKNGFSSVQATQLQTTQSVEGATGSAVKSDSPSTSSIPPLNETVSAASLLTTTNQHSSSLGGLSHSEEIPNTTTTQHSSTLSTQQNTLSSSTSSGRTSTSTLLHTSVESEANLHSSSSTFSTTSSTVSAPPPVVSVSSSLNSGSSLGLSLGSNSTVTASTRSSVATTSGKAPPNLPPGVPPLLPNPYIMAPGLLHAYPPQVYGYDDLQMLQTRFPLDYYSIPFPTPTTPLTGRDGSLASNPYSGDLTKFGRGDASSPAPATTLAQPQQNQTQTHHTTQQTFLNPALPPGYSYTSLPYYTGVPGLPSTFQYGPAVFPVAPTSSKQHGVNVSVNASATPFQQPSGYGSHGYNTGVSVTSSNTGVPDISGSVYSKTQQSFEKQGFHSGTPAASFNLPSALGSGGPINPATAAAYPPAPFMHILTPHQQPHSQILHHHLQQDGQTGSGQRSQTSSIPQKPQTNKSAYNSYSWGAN
inactive: [1] 0.055 | [2] 0.036 | [3] 0 | [4] -0.016 | [5] 0.017

TRAM1 (UniProt Q15629)
inactive: [1] -0.167 | [2] -0.024 | [3] -0.008 | [4] 0.049 | [5] -0.018

WDHD1 (UniProt O75717)
Chain of UniProt O75717 (O75717 whole entry, looked up): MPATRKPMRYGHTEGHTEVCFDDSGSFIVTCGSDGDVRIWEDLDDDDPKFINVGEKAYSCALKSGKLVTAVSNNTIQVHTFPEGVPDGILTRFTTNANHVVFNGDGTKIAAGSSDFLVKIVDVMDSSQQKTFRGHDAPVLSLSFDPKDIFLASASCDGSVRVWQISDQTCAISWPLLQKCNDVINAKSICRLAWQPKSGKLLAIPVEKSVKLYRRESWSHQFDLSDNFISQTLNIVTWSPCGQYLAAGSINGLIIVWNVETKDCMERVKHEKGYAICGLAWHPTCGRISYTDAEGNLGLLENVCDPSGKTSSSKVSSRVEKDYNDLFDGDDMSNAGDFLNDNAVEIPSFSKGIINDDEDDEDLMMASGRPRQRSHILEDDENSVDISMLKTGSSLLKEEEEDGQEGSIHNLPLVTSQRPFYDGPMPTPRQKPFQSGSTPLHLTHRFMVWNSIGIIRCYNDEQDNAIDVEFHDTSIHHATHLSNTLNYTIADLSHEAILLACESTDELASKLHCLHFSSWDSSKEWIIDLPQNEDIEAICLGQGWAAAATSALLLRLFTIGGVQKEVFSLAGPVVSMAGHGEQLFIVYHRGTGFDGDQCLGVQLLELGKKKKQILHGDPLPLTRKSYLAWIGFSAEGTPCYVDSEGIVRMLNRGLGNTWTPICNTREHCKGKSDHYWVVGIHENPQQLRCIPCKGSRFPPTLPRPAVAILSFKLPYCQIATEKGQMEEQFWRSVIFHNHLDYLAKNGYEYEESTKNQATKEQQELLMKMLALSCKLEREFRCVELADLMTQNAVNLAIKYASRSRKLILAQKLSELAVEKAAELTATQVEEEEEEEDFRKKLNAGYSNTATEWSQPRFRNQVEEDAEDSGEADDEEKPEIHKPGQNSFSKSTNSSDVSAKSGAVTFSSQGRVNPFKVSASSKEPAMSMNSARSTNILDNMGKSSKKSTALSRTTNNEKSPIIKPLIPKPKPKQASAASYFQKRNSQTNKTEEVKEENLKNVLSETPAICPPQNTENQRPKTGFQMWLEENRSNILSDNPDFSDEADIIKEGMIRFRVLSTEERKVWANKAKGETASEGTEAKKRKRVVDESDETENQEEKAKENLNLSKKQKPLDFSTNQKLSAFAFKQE
inactive: [1] -0.014 | [2] 0.085 | [3] 0.121 | [4] 0.002 | [5] 0.015

UGDH (UniProt O60701)
inactive: [1] 0.025 | [2] 0.052 | [3] 0.103 | [4] -0.04 | [5] -0.038

VPS52 (UniProt Q8N1B4)
inactive: [1] 0.068 | [2] 0.036 | [3] 0.137 | [4] -0.057 | [5] -0.028

TRAPPC2L (UniProt Q9UL33)
inactive: [1] -0.014 | [2] -0.044 | [3] -0.058 | [4] -0.063 | [5] 0.038

XPO5 (UniProt Q9HAV4)
inactive: [1] -0.037 | [2] 0.042 | [3] 0.02 | [4] -0.024 | [5] -0.01

TSFM (UniProt P43897)
inactive: [1] -0.17 | [2] 0.03 | [3] 0.177 | [4] -0.138 | [5] 0.012

UBA1 (UniProt P22314)
inactive: [1] -0.162 | [2] 0.044 | [3] 0.134 | [4] 0.044 | [5] -0.08

VPS37A (UniProt Q8NEZ2)
inactive: [1] -0.076 | [2] 0.088 | [3] 0.126 | [4] 0.007 | [5] 0.036

TPR (UniProt P12270)
inactive: [1] 0.053 | [2] 0.014 | [3] 0.001 | [4] 0.083 | [5] 0.043

TYW1 (UniProt Q9NV66)
inactive: [1] 0.017 | [2] -0.022 | [3] 0.039 | [4] -0.005 | [5] -0.091

UNC119B (UniProt A6NIH7)
inactive: [1] -0.093 | [2] -0.013 | [3] 0.094 | [4] -0.016 | [5] -0.009

TTC38 (UniProt Q5R3I4)
inactive: [1] 0.046 | [2] 0.049 | [3] 0.032 | [4] -0.061 | [5] -0.016

XPO1 (UniProt O14980)
inactive: [1] -0.064 | [2] 0.053 | [3] 0.044 | [4] -0.011 | [5] -0.013

UBE4B isoform 4 (UniProt O95155)
inactive: [1] -0.019 | [2] 0.03 | [3] 0.019 | [4] 0.006 | [5] -0.003

USP3 (UniProt Q9Y6I4)
inactive: [1] 0 | [2] 0.143 | [3] 0.036 | [4] -0.061 | [5] -0.025

VKORC1 (UniProt Q9BQB6)
Chain of UniProt Q9BQB6 (Q9BQB6 whole entry, looked up): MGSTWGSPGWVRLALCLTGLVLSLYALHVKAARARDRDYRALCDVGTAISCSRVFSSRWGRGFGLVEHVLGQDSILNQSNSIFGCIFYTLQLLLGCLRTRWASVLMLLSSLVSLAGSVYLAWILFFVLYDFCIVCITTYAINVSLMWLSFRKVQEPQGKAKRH
inactive: [1] -0.058 | [2] 0.132 | [3] 0.083 | [4] -0.183 | [5] -0.012

TRIP10 (UniProt Q15642)
inactive: [1] 0.016 | [2] 0.005 | [3] 0.081 | [4] 0.014 | [5] 0.037

TNFRSF10A (UniProt O00220)
inactive: [1] 0.033 | [2] 0.006 | [3] -0.058 | [4] 0.024 | [5] 0.01

USP25 isoform 3 (UniProt Q9UHP3)
inactive: [1] -0.02 | [2] 0.024 | [3] 0.068 | [4] -0.007 | [5] -0.007

WARS1 (UniProt G3V227)
inactive: [1] 0.09 | [2] -0.089 | [3] 0.042 | [4] 0.333 | [5] -0.185

UBE2J2 isoform 3 (UniProt Q8N2K1)
inactive: [1] 0.003 | [2] 0.078 | [3] -0.106 | [4] -0.014 | [5] -0.144

WNK1 isoform 7 (UniProt Q9H4A3)
inactive: [1] -0.011 | [2] 0.023 | [3] 0.049 | [4] -0.007 | [5] -0.003

UBR2 (UniProt Q8IWV8)
inactive: [1] -0.16 | [2] 0.04 | [3] 0.009 | [4] -0.014 | [5] -0.28
